Inconclusive results are not listed. Some compounds were tested as several samples or in several runs, with calls that do not always agree. Activity calls are given as the source filed them. How the source made its calls, unless noted: active means hit-call score of the fitted dose curve at least 0.9, where 1 is the maximum; inactive means score below 0.9.
What was measured:
[1] = ATG_PBREM_CIS: Attagene CIS-FACTORIAL HepG2 Assay for human Phenobarbital-responsive Enhancer Module (PBREM) (AID 2282955); details: HepG2 PBREM cis-reporter, Attagene multiplexed transcription; actives raise or lower the signal
Summary of the method: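 After a 24 h incubation with test chemical, transfected HepG2 cells yield total RNA; reporter-specific RT-PCR products are fluorescently labelled, HpaI-digested and resolved by capillary electrophoresis against ROX size standards.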

[2] = target: Paired box protein Pax-6 (Homo sapiens) (UniProt P26367); assay: ATG_Pax6_CIS: Attagene CIS-FACTORIAL HepG2 Assay for human Paired Box 6 (PAX6) (AID 2282956); details: HepG2 CIS-FACTORIAL PAX6 reporter transcription, RNA readout; actives raise or lower the signal
Summary of the method: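 DMSO-referenced bidirectional fits of reporter mRNA fluorescence; HepG2 with transient cis-promoter MRTUs, 24 h post-dose, RT-PCR plus capillary electrophoresis detection.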

[3] = ATG_PXRE_CIS: Attagene CIS-FACTORIAL HepG2 Assay for human Pregnane X Receptor Element (PXRE) (AID 2282957); details: HepG2 Attagene CIS-FACTORIAL PXRE reporter, mRNA; actives raise or lower the signal
Summary of the method: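 Using HepG2 transfected with multiple reporter transcription units, endogenous factor-driven transcription was scored as reporter mRNA after 24 h exposure.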

[4] = ATG_PPRE_CIS: Attagene CIS-FACTORIAL HepG2 Assay for human Peroxisome Proliferator-activated Response Element (PPRE) (AID 2282958); details: HepG2 PPRE cis-element reporter, Attagene transcription factor profiling; actives raise or lower the signal
Summary of the method: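 Multiplexed reporter transcription units under cis-regulatory promoters were transfected into HepG2 cells to capture endogenous factor activity. A 24 h incubation preceded RNA isolation and fluorescent RT-PCR fragment analysis.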

[5] = ATG_RORE_CIS: Attagene CIS-FACTORIAL HepG2 Assay for human RAR-related Orphan Receptor Element (RORE) (AID 2282959); details: HepG2 Attagene cis-factorial RORE reporter, mRNA; actives raise or lower the signal
Summary of the method: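 Fluorescence intensity of reporter-specific cDNA fragments, separated by capillary electrophoresis, gives the signal. Source: HepG2 liver cells transiently transfected with cis-element reporters and exposed 24 h; DMSO-normalized bidirectional fit.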

[6] = ATG_Sox_CIS: Attagene CIS-FACTORIAL HepG2 Assay for human SRY-box transcription factor (SOX) (AID 2282960); details: HepG2 Attagene cis-factorial SOX reporter, mRNA; actives raise or lower the signal
Summary of the method: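 After 24 h of chemical treatment, transfected HepG2 reporter cells are lysed for total RNA. Transcript levels come from RT-PCR with labelled primer extension and capillary electrophoresis, analysed bidirectionally versus DMSO.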

[7] = target: Transcription factor Sp1 (Homo sapiens) (UniProt P08047); assay: ATG_Sp1_CIS: Attagene CIS-FACTORIAL HepG2 Assay for human Specificity Protein 1 (Sp1) (AID 2282961); details: HepG2 Sp1 cis-reporter transcription, actives raise or lower the signal
Summary of the method: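 Sp1-driven reporter mRNA, read as capillary electrophoresis fluorescence after RT-PCR, in transiently transfected HepG2 cells dosed for 24 h; signal change in either direction relative to DMSO.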

[8] = ATG_SREBP_CIS: Attagene CIS-FACTORIAL HepG2 Assay for human Sterol Regulatory Element Binding (SREBP) (AID 2282962); details: HepG2 Attagene cis-factorial SREBP reporter, mRNA; actives raise or lower the signal
Summary of the method: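 In this cis-format assay, HepG2 liver cells express reporters controlled by promoter elements responsive to native transcription factors. Exposure lasts 24 h; reporter mRNA fluorescence from capillary electrophoresis gives the signal, fitted bidirectionally against DMSO.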

[9] = target: Signal transducer and activator of transcription 3 (Homo sapiens) (UniProt P40763); assay: ATG_STAT3_CIS: Attagene CIS-FACTORIAL HepG2 Assay for human Signal Transducer and Activator of Transcription 3 (STAT3) (AID 2282963); details: HepG2, Attagene cis-factorial STAT3 reporter transcription; actives raise or lower the signal
Summary of the method: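 Uses human liver HepG2 transiently carrying cis-regulated reporter transcription units. Following 24 h dosing, reporter mRNA induction was detected by RT-PCR and capillary electrophoresis, analysed bidirectionally versus DMSO.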

[10] = ATG_TA_CIS: Attagene CIS-FACTORIAL HepG2 Assay for human TA Basal Promoter (AID 2282964); details: HepG2 Attagene CIS-factorial TA basal promoter reporter; actives raise or lower the signal
Summary of the method: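 HepG2 cells transiently transfected with multiple reporter units under cis promoter elements, reporting endogenous transcription factor activity; this endpoint tracks the TA basal promoter as background control. Reporter mRNA after 24 h dosing measured by RT-PCR/capillary electrophoresis; bidirectional fits versus DMSO.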

[11] = ATG_TCF_b_cat_CIS: Attagene CIS-FACTORIAL HepG2 Assay for human T-Cell-Factor with beta-catenin (TCF/b-cat) (AID 2282965); details: HepG2 TCF/beta-catenin cis-reporter transcription, actives raise or lower the signal
Summary of the method: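 In this cis-format system, transfected HepG2 cells report endogenous transcription factor activity. Readout after 24 h exposure is reporter transcript abundance from RT-PCR and capillary electrophoresis, analysed for gain or loss of signal versus DMSO.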

[12] = ATG_TAL_CIS: Attagene CIS-FACTORIAL HepG2 Assay for human TAL Basal Promoter (AID 2282966); details: HepG2 Attagene cis-factorial TAL promoter reporter; actives raise or lower the signal;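 further: background control endpoint measuring basal TAL promoter reporter mRNA not a specific factor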
Summary of the method: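 After 24 hours of chemical exposure, transfected HepG2 cells yielded RNA that was converted to 6-FAM-labelled, HpaI-digested reporter fragments for capillary electrophoresis. Values derive from bidirectional fitting against DMSO controls.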

[13] = ATG_TGFb_CIS: Attagene CIS-FACTORIAL HepG2 Assay for human Transforming Growth Factor (TGF) (AID 2282967); details: HepG2 Attagene CIS TGFb reporter, mRNA transcription; actives raise or lower the signal
Summary of the method: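 HepG2 cells transiently transfected with cis-promoter-driven multiple reporter units measure endogenous TF activity; reporter mRNA quantified at 24 h by RT-PCR, FAM labeling, HpaI digestion and capillary electrophoresis. Bidirectional fit vs DMSO.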

[14] = ATG_VDRE_CIS: Attagene CIS-FACTORIAL HepG2 Assay for human Vitamin D Receptor Element (VDRE) (AID 2282968); details: HepG2 VDRE cis-reporter transcription, actives raise or lower the signal
Summary of the method: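 Transfected HepG2 reporter cells, chemical treatment 24 h. RNA isolated, cDNA amplified with reporter-specific primers, products analysed by capillary electrophoresis. Endpoint fitted in both directions versus DMSO.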

[15] = target: Estrogen receptor (Homo sapiens) (UniProt P03372); assay: ATG_ERa_TRANS: Attagene TRANS-FACTORIAL HepG2 Assay for human Estrogen Receptor alpha (ERa) (AID 2282970; active means hit-call score of the fitted dose curve at least 0.9, where 1 is the maximum); details: HepG2 Attagene TRANS ERa GAL4 reporter, mRNA
Summary of the method: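 Liver-derived HepG2 cells expressing chimeric nuclear receptor-Gal4 proteins from transient transfection were exposed for 24 hours. Gain of reporter mRNA signal versus DMSO, read by capillary electrophoresis of FAM-labelled PCR products, was recorded.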

[16] = target: X-box-binding protein 1 (Homo sapiens) (UniProt P17861); assay: ATG_Xbp1_CIS: Attagene CIS-FACTORIAL HepG2 Assay for human X-box Binding Protein 1 (XBP1) (AID 2282972); details: HepG2 XBP1 cis-element reporter, Attagene multiplex; actives raise or lower the signal
Summary of the method: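 Changes in reporter transcript abundance, read by RT-PCR and capillary electrophoresis, reflect endogenous transcription factor activity. Transfected HepG2 cells received compound for 24 hours; DMSO defined baseline for bidirectional analysis.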

[17] = ATG_M_19_TRANS: Attagene TRANS-FACTORIAL HepG2 Assay for M19 Transcription Factor (Internal Marker) (AID 2282974; active means hit-call score of the fitted dose curve at least 0.9, where 1 is the maximum); details: HepG2 Attagene TRANS-FACTORIAL M19 internal marker reporter
Summary of the method: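 Measured here: internal-marker reporter transcript from HepG2 cells transfected with MRTUs, harvested at 24 h. cDNA PCR products were 6-FAM labelled by primer extension, cut with HpaI for 2 h at 37 C, and resolved by CE.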

[18] = target: Nuclear receptor subfamily 1 group I member 3 (Homo sapiens) (UniProt Q14994); assay: ATG_CAR_TRANS: Attagene TRANS-FACTORIAL HepG2 Assay for human Constitutive Androstane Receptor (CAR) (AID 2282969; active means hit-call score of the fitted dose curve at least 0.9, where 1 is the maximum;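 further: activators raise reporter mRNA above DMSO so AC50 marks induction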); details: HepG2 Attagene TRANS-FACTORIAL CAR reporter
Summary of the method: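 Steps: transient transfection of HepG2 with multiple GAL4-UAS reporter units; 24 h compound incubation; RNA isolation, RT-PCR, 6-FAM primer extension, HpaI digest; capillary electrophoresis. Gain-of-signal relative to DMSO negative control.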

[19] = ATG_GAL4_TRANS: Attagene TRANS-FACTORIAL HepG2 Assay for GAL4 (Internal Marker) (AID 2282976; active means hit-call score of the fitted dose curve at least 0.9, where 1 is the maximum); details: HepG2 Attagene TRANS GAL4 internal marker reporter
Summary of the method: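 First, HepG2 cells were transfected with reporter units under GAL4-UAS control. Next, they were treated with chemical for 24 h. Finally, RNA was reverse-transcribed, PCR-amplified, FAM-labelled and resolved by capillary electrophoresis, with induction scored against DMSO.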

[20] = target: Steroid hormone receptor ERR1 (Homo sapiens) (UniProt P11474); assay: ATG_ERRa_TRANS: Attagene TRANS-FACTORIAL HepG2 Assay for human Estrogen-Related Receptor alpha (ERRa) (AID 2282971; active means hit-call score of the fitted dose curve at least 0.9, where 1 is the maximum); details: HepG2 Attagene TRANS reporter, ERRa transactivation
Summary of the method: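 Reporter transcript induction was quantified by RT-PCR and capillary electrophoresis of FAM-labelled, HpaI-cut products after 24 h treatment of HepG2 cells carrying transiently transfected GAL4-UAS reporter units and an exogenous ERRa-Gal4 fusion; activity scored as increase over DMSO.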

Measured: AC50

Sequence of X-box-binding protein 1 (Homo sapiens) (P17861 whole entry, looked up): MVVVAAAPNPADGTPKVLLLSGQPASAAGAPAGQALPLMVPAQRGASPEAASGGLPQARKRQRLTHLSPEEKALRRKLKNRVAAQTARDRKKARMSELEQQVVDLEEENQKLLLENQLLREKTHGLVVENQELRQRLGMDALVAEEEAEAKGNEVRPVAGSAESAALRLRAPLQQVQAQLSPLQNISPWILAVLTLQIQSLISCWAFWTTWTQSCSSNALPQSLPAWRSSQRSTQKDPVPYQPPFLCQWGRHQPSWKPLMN
Sequence of Estrogen receptor (Homo sapiens) (P03372 whole entry, looked up, the tested form may be a part): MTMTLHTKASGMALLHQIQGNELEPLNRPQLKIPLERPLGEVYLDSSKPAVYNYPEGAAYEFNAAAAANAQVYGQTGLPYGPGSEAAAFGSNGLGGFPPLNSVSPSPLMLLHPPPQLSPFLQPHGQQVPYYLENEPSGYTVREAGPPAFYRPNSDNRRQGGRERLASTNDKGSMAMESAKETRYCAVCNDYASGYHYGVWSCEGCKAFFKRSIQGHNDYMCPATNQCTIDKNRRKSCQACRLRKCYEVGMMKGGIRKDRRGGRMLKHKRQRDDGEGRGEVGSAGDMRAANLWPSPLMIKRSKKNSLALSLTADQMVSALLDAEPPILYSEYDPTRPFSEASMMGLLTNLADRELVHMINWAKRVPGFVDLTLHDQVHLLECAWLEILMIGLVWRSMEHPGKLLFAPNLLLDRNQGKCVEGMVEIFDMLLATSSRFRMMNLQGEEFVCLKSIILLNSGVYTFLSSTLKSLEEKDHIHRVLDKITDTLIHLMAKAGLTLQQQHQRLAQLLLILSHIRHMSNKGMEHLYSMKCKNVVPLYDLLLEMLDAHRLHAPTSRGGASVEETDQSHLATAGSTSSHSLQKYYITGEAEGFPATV
Sequence of Signal transducer and activator of transcription 3 (Homo sapiens) (P40763 whole entry, looked up): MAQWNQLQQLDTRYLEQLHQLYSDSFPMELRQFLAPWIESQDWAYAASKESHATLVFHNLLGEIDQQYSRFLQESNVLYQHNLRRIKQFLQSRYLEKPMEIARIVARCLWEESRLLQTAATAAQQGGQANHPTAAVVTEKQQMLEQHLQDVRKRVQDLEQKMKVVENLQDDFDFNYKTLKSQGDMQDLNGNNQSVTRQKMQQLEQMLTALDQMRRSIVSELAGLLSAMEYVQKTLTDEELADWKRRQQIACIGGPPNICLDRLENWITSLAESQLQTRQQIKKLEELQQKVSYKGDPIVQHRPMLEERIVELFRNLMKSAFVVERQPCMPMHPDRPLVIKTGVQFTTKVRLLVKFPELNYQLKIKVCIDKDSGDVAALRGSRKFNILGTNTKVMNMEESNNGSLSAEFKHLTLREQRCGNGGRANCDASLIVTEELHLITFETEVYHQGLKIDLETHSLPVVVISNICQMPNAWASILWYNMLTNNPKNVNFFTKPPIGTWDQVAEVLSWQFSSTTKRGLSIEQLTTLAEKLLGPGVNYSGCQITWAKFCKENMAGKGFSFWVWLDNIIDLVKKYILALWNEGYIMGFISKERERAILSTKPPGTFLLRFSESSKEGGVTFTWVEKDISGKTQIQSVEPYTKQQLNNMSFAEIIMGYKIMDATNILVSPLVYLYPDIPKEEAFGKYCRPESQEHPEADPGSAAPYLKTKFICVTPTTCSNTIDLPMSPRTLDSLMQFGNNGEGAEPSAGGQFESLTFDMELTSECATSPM
Sequence of Transcription factor Sp1 (Homo sapiens) (P08047 whole entry, looked up): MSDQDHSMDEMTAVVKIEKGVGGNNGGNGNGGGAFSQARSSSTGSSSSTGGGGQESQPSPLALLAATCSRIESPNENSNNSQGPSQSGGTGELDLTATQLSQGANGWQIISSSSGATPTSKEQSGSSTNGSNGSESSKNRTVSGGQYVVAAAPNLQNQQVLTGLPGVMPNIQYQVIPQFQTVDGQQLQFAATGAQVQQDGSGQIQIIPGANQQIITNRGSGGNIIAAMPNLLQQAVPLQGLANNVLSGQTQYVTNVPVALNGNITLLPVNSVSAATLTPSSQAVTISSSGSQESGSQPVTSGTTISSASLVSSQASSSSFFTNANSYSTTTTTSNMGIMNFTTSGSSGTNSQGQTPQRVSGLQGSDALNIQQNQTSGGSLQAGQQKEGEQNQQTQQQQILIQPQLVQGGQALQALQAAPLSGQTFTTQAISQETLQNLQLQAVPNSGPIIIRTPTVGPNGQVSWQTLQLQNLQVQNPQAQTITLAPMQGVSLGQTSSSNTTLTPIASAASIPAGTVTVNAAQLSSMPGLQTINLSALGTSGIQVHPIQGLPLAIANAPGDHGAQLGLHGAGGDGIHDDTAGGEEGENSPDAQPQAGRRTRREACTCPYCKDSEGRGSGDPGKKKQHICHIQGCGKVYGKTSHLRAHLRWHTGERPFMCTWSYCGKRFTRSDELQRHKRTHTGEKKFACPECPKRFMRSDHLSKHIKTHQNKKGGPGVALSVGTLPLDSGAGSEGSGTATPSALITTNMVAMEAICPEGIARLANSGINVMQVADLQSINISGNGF
Sequence of Paired box protein Pax-6 (Homo sapiens) (P26367 whole entry, looked up): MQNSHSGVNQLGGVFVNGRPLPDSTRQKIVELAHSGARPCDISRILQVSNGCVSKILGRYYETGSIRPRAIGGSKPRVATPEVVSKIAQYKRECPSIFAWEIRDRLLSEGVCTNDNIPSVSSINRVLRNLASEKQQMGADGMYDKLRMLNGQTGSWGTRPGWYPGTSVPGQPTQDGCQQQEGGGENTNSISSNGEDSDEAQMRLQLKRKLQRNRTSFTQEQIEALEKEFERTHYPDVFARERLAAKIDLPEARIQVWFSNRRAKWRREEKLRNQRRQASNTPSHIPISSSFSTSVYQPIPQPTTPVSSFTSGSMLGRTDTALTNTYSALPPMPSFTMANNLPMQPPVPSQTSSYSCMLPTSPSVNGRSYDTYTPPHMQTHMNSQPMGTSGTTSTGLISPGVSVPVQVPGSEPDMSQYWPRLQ
Sequence of Steroid hormone receptor ERR1 (Homo sapiens) (P11474 whole entry, looked up, the tested form may be a part): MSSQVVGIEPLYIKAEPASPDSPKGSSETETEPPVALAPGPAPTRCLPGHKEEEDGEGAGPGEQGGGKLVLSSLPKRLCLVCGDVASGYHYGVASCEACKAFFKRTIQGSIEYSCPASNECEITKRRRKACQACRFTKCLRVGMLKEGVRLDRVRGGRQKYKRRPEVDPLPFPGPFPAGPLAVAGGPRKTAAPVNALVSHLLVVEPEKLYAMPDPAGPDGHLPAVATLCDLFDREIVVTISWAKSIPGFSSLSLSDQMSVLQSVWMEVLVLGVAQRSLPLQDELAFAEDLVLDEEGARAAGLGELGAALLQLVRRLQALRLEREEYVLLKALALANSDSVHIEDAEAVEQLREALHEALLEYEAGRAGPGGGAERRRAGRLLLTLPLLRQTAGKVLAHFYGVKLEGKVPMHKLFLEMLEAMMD
Sequence of Nuclear receptor subfamily 1 group I member 3 (Homo sapiens) (Q14994 whole entry, looked up, the tested form may be a part): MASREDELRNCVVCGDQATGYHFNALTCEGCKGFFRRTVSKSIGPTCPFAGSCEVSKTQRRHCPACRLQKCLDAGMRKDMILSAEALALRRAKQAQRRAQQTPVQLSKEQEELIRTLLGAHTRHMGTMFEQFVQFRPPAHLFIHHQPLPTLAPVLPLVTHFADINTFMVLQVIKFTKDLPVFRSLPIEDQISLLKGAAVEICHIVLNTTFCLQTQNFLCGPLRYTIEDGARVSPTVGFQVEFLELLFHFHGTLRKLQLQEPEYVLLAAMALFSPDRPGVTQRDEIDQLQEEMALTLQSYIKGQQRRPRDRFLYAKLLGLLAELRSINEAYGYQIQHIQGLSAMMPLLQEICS

CCCOc1sc(C(=O)N2CCC(c3cc(CN)ccc3F)CC2)c(C)c1Br
inactive: [1] | [2] | [4] | [5] | [6] | [7] | [9] | [10] | [11] | [12] | [13] | [14] | [15] | [16] | [17]
active: [3] 2.09 µM | [8] 3.7 µM

CC(O)C(=O)O (configuration not stated)
inactive: [1] | [2] | [3] | [5] | [6] | [7] | [8] | [9] | [10] | [11] | [12] | [13] | [14] | [18] | [15] | [16] | [17] | [19]

OC1CCCCC1
inactive: [1] | [2] | [3] | [4] | [5] | [6] | [7] | [8] | [9] | [10] | [11] | [12] | [13] | [14] | [15] | [16] | [19]

CC(=O)NC1(c2cccc(F)c2)CCN(CC[C@@]2(c3ccc(Cl)c(Cl)c3)CN(c3ccccc3)C(=O)CO2)CC1
inactive: [9] | [12] | [13] | [17] | [19]
active: [1] 56.2 µM | [2] 26 µM | [3] 1.42 µM | [4] 55.6 µM | [5] 50.2 µM | [6] 55.9 µM | [7] 44.4 µM | [8] 8.79 µM | [10] 16.8 µM | [11] 8.64 µM | [14] 39.8 µM | [16] 25.7 µM

CC(=O)CC(C)(C)O
inactive: [2] | [3] | [4] | [5] | [6] | [7] | [8] | [9] | [10] | [11] | [12] | [13] | [14] | [20] | [16] | [17] | [19]
active: [3] 25 µM | [15] 26.5 µM

C[C@@H]1C[C@H]2[C@@H]3CCC4=CC(=O)C=C[C@]4(C)[C@@]3(F)[C@@H](O)C[C@]2(C)[C@@]1(O)C(=O)COP(=O)(O)O
inactive: [2] | [3] | [4] | [5] | [6] | [7] | [8] | [9] | [10] | [11] | [12] | [13] | [14] | [15] | [16] | [17] | [19]
active: [3] 25.9 µM | [13] 0.473 µM

From PubChem BioAssay (EPA / NIEHS)
